Among all 72,000 compounds or so, about 1,600 (2.2%) were called active. For the sample, actives were picked, then their nearest neighbours and some compounds at random. A number with no mark means an inactive call. Calls follow the shape of the dose curve; as a rule, active = well fitted inhibition curve with a large enough effect; inconclusive = small, poorly fitted or top-dose-only effect; inactive = flat fitted curve, though single readings scatter.
biological target: Luciferin 4-monooxygenase (Photinus pyralis) (UniProt P08659); test: qHTS Assay for Inhibitors of Firefly Luciferase; conditions: purified firefly luciferase, luminescence, 8 min; series mostly up to 57.1 µM; activity change, negative = inhibition: at the top concentration; also: nearly all actives have a fitted effect of over 40% in size
Method: To aid in the interpretation of high-throughput screening (HTS) results derived from luciferase-based assays, we used quantitative HTS, an approach that defines the concentration-response behavior of each library sample, to profile the ATP-dependent luciferase from Photinus pyralis against more than 72 000 samples. Luciferase (PKLight, Cambrex Corporation) was assayed for its ability to generate light using ATP and luciferin as substrates. The ATP concentration in the assay (10 uM) was within the linear range of enzyme activity for the assay conditions used. See following reference for further details: [1] Auld DS, Southall NT, Jadhav A, Johnson RL, Diller DJ, Simeonov A, Austin CP, Inglese J. Characterization of chemical libraries for luciferase inhibitory activity. J Med Chem. 2008 Apr 24;51(8):2372-86. Auld DS, Zhang YQ, Southall NT, Rai G, Landsman M, Maclure J, Langevin D, Thomas CJ, Austin CP, Inglese J. A Basis for Reduced Chemical Library Inhibition of Firefly Luciferase Obtained from Directed Evolution. J. Med. Chem., 2009, 52 (5), pp 1450#1458 [3] Auld DS, Thorne N, Nguyen DT, Inglese J. A specific mechanism for nonspecific activation in reporter-gene assays. ACS Chem Biol. 2008 Aug 15;3(8):463-70. Auld DS, Thorne N, Maguire WF, Inglese J. Mechanism of PTC124 activity in cell-based luciferase assays of nonsense codon suppression. Proc Natl Acad Sci U S A. 2009 Mar 3;106(9):3585-90. Inglese J, Auld DS, Jadhav A, Johnson RL, Simeonov A, Yasgar A, Zheng W, Austin CP. Quantitative high-throughput screening: a titration-based approach that efficiently identifies biological activities in large chemical libraries. Proc Natl Acad Sci U S A. 2006 Aug 1;103(31):11473-8.
Four uL of substrate mix (final concentration, 50 mM imidazole pH 7.2, 50 mM KCl, 7 mM MgCl2, 10 uM ATP, 0.01% Tween 20, 0.05% BSA) was dispensed into white 1536 well plates. Twenty-three nL of compound was delivered by a pin tool and 2 uL of luciferase detector mix (PKLight, Cambrex) was added. Following 8-minute incubation at ambient temperature, luminescence was measured by a ViewLux (Perkin Elmer) at 5 seconds exposure/plate.
% is scaled to controls: 0 for no effect and ±100 for the full control effect; potency is read from the fitted curve at half-maximal effect.

Luciferin 4-monooxygenase (Photinus pyralis), sequence (P08659 whole entry, looked up): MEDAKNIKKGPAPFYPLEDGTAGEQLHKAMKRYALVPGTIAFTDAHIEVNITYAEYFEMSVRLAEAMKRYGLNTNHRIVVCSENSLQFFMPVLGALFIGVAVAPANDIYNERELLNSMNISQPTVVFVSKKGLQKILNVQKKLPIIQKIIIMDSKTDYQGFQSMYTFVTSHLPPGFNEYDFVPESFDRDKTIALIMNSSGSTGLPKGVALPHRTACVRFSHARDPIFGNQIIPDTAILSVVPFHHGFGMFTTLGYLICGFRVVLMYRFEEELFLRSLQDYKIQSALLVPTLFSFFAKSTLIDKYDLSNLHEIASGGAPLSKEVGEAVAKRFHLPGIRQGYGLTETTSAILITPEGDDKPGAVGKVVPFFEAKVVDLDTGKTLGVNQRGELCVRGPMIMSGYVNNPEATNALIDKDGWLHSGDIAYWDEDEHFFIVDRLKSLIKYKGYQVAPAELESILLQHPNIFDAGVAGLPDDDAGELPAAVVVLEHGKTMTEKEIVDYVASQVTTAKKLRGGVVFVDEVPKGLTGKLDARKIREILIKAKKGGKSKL

Row | Structure (SMILES) | Potency | activity change, negative = inhibition
1 | COc1ccccc1N1CCN(CCN2C(=O)c3ccccc3C(C)(C)C2=O)CC1 | – | -0.281%
2 | C/C(=C\c1ccco1)C1Nc2cccc3cccc(c23)N1 | – | -10.3%
3 | CN1CCC2(CC1)CCN(S(=O)(=O)c1ccccc1)CC2 | – | 1.62% [at 11.4 µM]
4 | CCCCC[C@H](O)CCCC(=O)O | – | 2.9%
5 | CCOc1ccc(N(CC(=O)NCc2ccc(OC)cc2)S(=O)(=O)c2c(C)noc2C)cc1 | – | 0.209%
6 | O=C(Nc1cccnc1)c1noc2c1CCCCC2 | 12.6 µM (active) | –
7 | Cn1c(=O)n(C)c2cc(C(=O)Nc3ccc4c(c3)OCO4)ccc21 | – | -24.6%
8 | Cc1nc2ccccc2c2oc(C(=O)NCC3CCCO3)cc12 (stereo unspecified) | – | -0.52%
9 | COc1ccc(N2CCN(C(=O)CSc3nc4cc(OC)c(OC)cc4cc3C#N)CC2)cc1 | – | -1.56%
10 | C=CCN(CC=C)C(=O)CN1C(=O)c2ccccc2C1=O | – | 0.175%
11 | Cc1onc(-c2ccccc2)c1C(=O)N1CCOCC1 | – | 0.0698%
12 | CCCN1C2=C(C(=O)CCC2)C(c2ccc(O)c(Br)c2)C2=C1CCCC2=O | – | -0.424%
13 | CCOC(=O)CCC(=O)OCC(=O)NC(C)C1CC2CCC1C2 (stereo unspecified) | – | -0.786%
14 | CCCn1c(=O)c2[nH]c(-c3ccc(OCC(=O)NCCN)cc3)nc2n(CCC)c1=O | – | 2.64%
15 | C[C@H](CCC(=O)NCC(=O)O)[C@H]1CC[C@H]2[C@H]3[C@@H](C[C@@H](O)[C@]12C)[C@]1(C)CC[C@H](O)C[C@@H]1C[C@@H]3O | – | 0.706% [at 25.5 µM]
16 | O=S(=O)(N1CCOCC1)N1CCN(c2ccccc2F)CC1 | – | 0.783%
17 | O=C(CCCOc1ccccc1)Nc1cccc(C(=O)O)c1 | – | -10.1%
18 | CCC(=O)Nc1cccc(NC(=O)c2cccnc2)c1 | – | -4.65%
19 | CCN(CC)S(=O)(=O)c1cccc(C(=O)Nc2ccccc2)c1 | – | -6.08%

Row | Structure (SMILES) | Potency | activity change, negative = inhibition
20 | Cn1c(NC(=O)c2ccc3c(c2)OCO3)cc(=O)n(C)c1=O | – | 1.02%
21 | Cc1ccc(-c2noc(CCC(=O)Nc3ccccc3N3CCN(C)CC3)n2)cc1 | – | 0.968%
22 | CCCC(=O)Nc1cccc(-c2cn3ccsc3n2)c1 | 15.8 µM (active) | –
23 | O=c1c(-c2ccc(F)cc2)nc2cncnc2n1-c1ccccc1 | – | 0.918% [at 11.4 µM]
24 | c1ccc(CNc2ncncc2-c2cccnc2)cc1 | – | -1.06% [at 2.29 µM]
25 | O=C1C(C=NCC2CCCO2)=C(O)c2ccccc21 (stereo unspecified) | 15.8 µM (active) | –
26 | COC(=O)COc1ccc2oc(=O)cc(C)c2c1 | – | 0.108%
27 | CCN(CC)S(=O)(=O)c1cc(C(=O)Nc2ccccn2)ccc1C | 15.8 µM (active) | –
28 | COc1cccc(-c2nc(S(=O)(=O)c3ccccc3)c(N3CCOCC3)o2)c1 | – | 0.874%
29 | CCOc1ccc2nc(N3CCCN(C(=O)Nc4ccccc4C)CC3)c(C#N)cc2c1 | – | -4.69%
30 | FC(F)Oc1ccccc1C1CC(c2ccc(Br)s2)Nc2ncnn21 (stereo unspecified) | – | -0.115%
31 | Cc1nc2cnc(Nc3ccccc3)nc2n(Cc2ccc(F)cc2)c1=O | – | -0.327% [at 11.4 µM]
32 | c1ccc(Nc2nc(-c3ccncc3)cs2)nc1 | 7.94 µM (active) | –
33 | O=C(Nc1cccnc1)c1ccc2c(c1)OCO2 | – | -6.01%
34 | CC1=C(C(=O)OCc2ccccc2)C(c2ccco2)n2ncnc2N1 (stereo unspecified) | – | 1.06%
35 | COc1ccc2nc(N3CCCC(O)C3)c(C#N)cc2c1 (stereo unspecified) | 12.6 µM (active) | –
36 | N#CC1=C(N)Oc2cc(O)ccc2C1C1CCCCC1 (stereo unspecified) | – | -0.463%
37 | CCCOC(=O)c1[nH]c2c(c1C)C(=O)CC(c1cc(OC)c(OC)c(OC)c1)C2 (stereo unspecified) | – | 0.417%
38 | Cc1ccc(Cn2ccc(NC(=O)c3cc(C(C)C)on3)n2)cc1 | – | -5.95%

Row | Structure (SMILES) | Potency | activity change, negative = inhibition
39 | CCOC(=O)c1nc(-c2ccc3c(c2)OCO3)[nH]c1C | 15.8 µM (active) | –
40 | CNC(=O)NCCN1CCCC1=O | – | 2.71%
41 | Cc1nn(-c2ccccc2)c2sc(C(=O)N(Cc3ccco3)C(C)C(=O)NC(C)(C)C)cc12 (stereo unspecified) | – | -28.1%
42 | COc1ccc(NC(=O)c2ccc(OC)cc2)cc1 | 2 µM (active) | –
43 | CN=C1SC(C(=O)O)CC(=O)N1C (stereo unspecified) | – | 2.14%
44 | CCOC(=O)CSc1nnc(-c2ccncc2)o1 | – | 2.7%
45 | COc1ccccc1-c1cc(C(=O)N2CCCCC2)no1 | 25.1 µM (active) | –
46 | CCN(CC)C(=O)CSc1nnc(-c2cccc(OC)c2)o1 | – | -5.13%
47 | CCOc1cccc(C(=O)Nc2cccnc2)c1 | – | 1.45%
48 | Cc1ccnc(-n2sc3ccccc3c2=O)n1 | 20 µM (active) | –
49 | CCCCc1nc2c(=O)[nH]c3ccccc3c2o1 | – | -2.14%
50 | Cc1ccc(F)cc1NC(=O)c1ccc2c(c1)OCO2 | – | 0.628%
51 | CCN(CC)C(=O)N1CCN(C(=O)c2ccc(C)cn2)CC1 | – | 2.24%
52 | CCOC(=O)N1CCC(NC(=O)c2ccc3nc(N4CCOCC4)sc3c2)CC1 | – | 0.545%
53 | Cc1noc(C)c1C(=O)Nc1ccccn1 | – | 0.167%
54 | COc1cccc(Cn2c(=O)c(CCc3ccccc3)nc3cnc(N(C)C)nc32)c1 | – | 0.592% [at 11.4 µM]
55 | Cc1ccc(OCC(O)CN2CCN(CC(O)COc3ccc(C)cc3Cl)CC2)c(Cl)c1 (stereo unspecified) | – | 1.51%
56 | Cc1nnc(SCC(=O)NCCOc2ccc(Cl)cc2)n1-c1ccccc1 | – | 1.39%

— PubChem BioAssay AID411 (National Center for Advancing Translational Sciences (NCATS), 2006)
